Calls of active or inactive are those of the source.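 How the source made its calls, unless noted: active means normalized viability below 100% at a tested concentration; inactive means the rest.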
Key:
[1] = ovarian cancer cell viability with rucaparib, profiling panel, oncology-focused library, rucaparib conditional (AID 1508598); conditions: patient-derived ovarian cancer cells, CellTiter-Glo viability, 144 h, stronger effect = lower value
[2] = survival rescue of mitochondrial mutant cells in low glucose, primary screen, MELAS cybrids, Rieske KO mouse fibroblasts, CellTiter-Glo (AID 1508586;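 active means mean z-score across replicates of 1.96 or higher in either the MELAS or the Rieske mutant cell line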;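 further: z relative to plate mean and SD of compound and empty wells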)
[3] = viability rescue of complex I mutant cybrids, primary screen, cell-based, galactose medium, ATP luminescence (AID 1645843;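 active means z-score of at least 1.8 in each of two replicates, scored against plate mean and spread of sample wells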;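 further: positive z means more ATP and so rescue of galactose-driven cybrid death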); conditions: complex I mutant cybrid cells, 72 h, stronger effect = higher value
[4] = at 0.000305 µM, OCI-C5x cells, with rucaparib 10 µM, 100% = cells with rucaparib alone
[5] = at 0.000305 µM, OCI-C5x cells, without rucaparib
[6] = at 0.000305 µM, OCI-P5x cells, with rucaparib 20 µM, 100% = cells with rucaparib alone
[7] = at 0.000305 µM, OCI-P5x cells, without rucaparib
[8] = at 0.00122 µM, OCI-C5x cells, with rucaparib 10 µM, 100% = cells with rucaparib alone
[9] = at 0.00122 µM, OCI-C5x cells, without rucaparib
[10] = at 0.00122 µM, OCI-P5x cells, with rucaparib 20 µM, 100% = cells with rucaparib alone
[11] = at 0.00122 µM, OCI-P5x cells, without rucaparib
[12] = at 0.00488 µM, OCI-C5x cells, with rucaparib 10 µM, 100% = cells with rucaparib alone
[13] = at 0.00488 µM, OCI-C5x cells, without rucaparib
[14] = at 0.00488 µM, OCI-P5x cells, with rucaparib 20 µM, 100% = cells with rucaparib alone
[15] = at 0.00488 µM, OCI-P5x cells, without rucaparib
[16] = at 0.0195 µM, OCI-C5x cells, with rucaparib 10 µM, 100% = cells with rucaparib alone
[17] = at 0.0195 µM, OCI-C5x cells, without rucaparib
[18] = at 0.0195 µM, OCI-P5x cells, with rucaparib 20 µM, 100% = cells with rucaparib alone
[19] = at 0.0195 µM, OCI-P5x cells, without rucaparib
[20] = at 0.0781 µM, OCI-C5x cells, with rucaparib 10 µM, 100% = cells with rucaparib alone
[21] = at 0.0781 µM, OCI-C5x cells, without rucaparib
[22] = at 0.0781 µM, OCI-P5x cells, with rucaparib 20 µM, 100% = cells with rucaparib alone
[23] = at 0.0781 µM, OCI-P5x cells, without rucaparib
[24] = at 0.313 µM, OCI-C5x cells, with rucaparib 10 µM, 100% = cells with rucaparib alone
[25] = at 0.313 µM, OCI-C5x cells, without rucaparib
[26] = at 0.313 µM, OCI-P5x cells, with rucaparib 20 µM, 100% = cells with rucaparib alone
[27] = at 0.313 µM, OCI-P5x cells, without rucaparib
[28] = at 1.25 µM, OCI-C5x cells, with rucaparib 10 µM, 100% = cells with rucaparib alone
[29] = at 1.25 µM, OCI-C5x cells, without rucaparib
[30] = at 1.25 µM, OCI-P5x cells, with rucaparib 20 µM, 100% = cells with rucaparib alone
[31] = at 1.25 µM, OCI-P5x cells, without rucaparib
[32] = at 5 µM, OCI-C5x cells, with rucaparib 10 µM, 100% = cells with rucaparib alone
[33] = at 5 µM, OCI-C5x cells, without rucaparib
[34] = at 5 µM, OCI-P5x cells, with rucaparib 20 µM, 100% = cells with rucaparib alone
[35] = at 5 µM, OCI-P5x cells, without rucaparib
[36] = MELAS cybrid survival, CellTiter-Glo 48 h, stronger effect = higher value
[37] = Rieske KO mouse fibroblast survival, CellTiter-Glo 72 h

COc1cc([C@H]2c3cc4c(cc3[C@@H](O[C@@H]3O[C@@H]5CO[C@@H](C)O[C@H]5[C@H](O)[C@@H]3O)[C@H]3COC(=O)[C@H]23)OCO4)cc(OC)c1O
active: viability [1, 6] 99.3% | viability [1, 7] 97.3% | viability [1, 10] 96.5% | viability [1, 11] 90.8% | viability [1, 18] 98.6% | viability [1, 19] 97.4% | viability [1, 21] 95.6% | viability [1, 22] 99.3% | viability [1, 23] 98.6% | viability [1, 24] 75.1% | viability [1, 25] 64.7% | viability [1, 26] 99.1% | viability [1, 27] 82% | viability [1, 28] 72% | viability [1, 29] 61.6% | viability [1, 30] 79.8% | viability [1, 31] 42.6% | viability [1, 32] 38.1% | viability [1, 33] 29.3% | viability [1, 34] 55.2% | viability [1, 35] 26.7%
inactive: viability [1, 4] 115% | viability [1, 5] 108% | viability [1, 8] 108% | viability [1, 9] 103% | viability [1, 12] 123% | viability [1, 13] 100% | viability [1, 14] 101% | viability [1, 15] 101% | viability [1, 16] 112% | viability [1, 17] 103% | viability [1, 20] 106%

N[C@@H]1CCCN(c2c(/C=C3\SC(=O)NC3=O)cccc2-c2ccccc2)C1
inactive: viability [1, 4] 108% | viability [1, 5] 122% | viability [1, 7] 112% | viability [1, 8] 116% | viability [1, 9] 121% | viability [1, 11] 111% | viability [1, 12] 119% | viability [1, 13] 119% | viability [1, 14] 103% | viability [1, 15] 108% | viability [1, 16] 105% | viability [1, 17] 108% | viability [1, 19] 111% | viability [1, 20] 108% | viability [1, 21] 115% | viability [1, 22] 101% | viability [1, 23] 109% | viability [1, 24] 105% | viability [1, 27] 106% | viability [1, 29] 103% | viability [1, 31] 106% | viability [1, 32] 115% | viability [1, 33] 119%
active: viability [1, 6] 96.6% | viability [1, 10] 98.1% | viability [1, 18] 96.9% | viability [1, 25] 99.1% | viability [1, 26] 91.3% | viability [1, 28] 93.8% | viability [1, 30] 91.3% | viability [1, 34] 74.6% | viability [1, 35] 97.5%

COc1cc([C@H]2c3cc4c(cc3[C@@H](O[C@@H]3O[C@@H]5CO[C@@H](c6cccs6)O[C@H]5[C@H](O)[C@H]3O)[C@H]3COC(=O)[C@H]23)OCO4)cc(OC)c1O
active: viability [1, 12] 97.4% | viability [1, 16] 73.9% | viability [1, 17] 81.6% | viability [1, 20] 63.2% | viability [1, 21] 73.7% | viability [1, 22] 87.9% | viability [1, 23] 60.7% | viability [1, 24] 78.4% | viability [1, 25] 56.8% | viability [1, 26] 71% | viability [1, 27] 35.6% | viability [1, 28] 33.4% | viability [1, 29] 21.2% | viability [1, 30] 54.6% | viability [1, 31] 23.6% | viability [1, 32] 8.34% | viability [1, 33] 7.07% | viability [1, 34] 12.4% | viability [1, 35] 7.92%
inactive: viability [1, 4] 104% | viability [1, 5] 117% | viability [1, 6] 100% | viability [1, 7] 116% | viability [1, 8] 115% | viability [1, 9] 111% | viability [1, 10] 102% | viability [1, 11] 109% | viability [1, 13] 104% | viability [1, 14] 100% | viability [1, 15] 109% | viability [1, 18] 102% | viability [1, 19] 102%

COc1ccccc1C(=O)N1CCN2C(=O)[C@H](CCCCN)NC(=O)[C@H]2C1
inactive: z-score [2, 36] 0.643 | z-score [3] -0.735
-0.574: z-score [2, 37]

CCn1cc(CN2CCN3C(=O)[C@@H]4C[C@@H](O)CN4C(=O)[C@H]3C2)c(C)n1
-0.193: z-score [2, 37]
inactive: z-score [2, 36] -0.258 | z-score [3] -0.705

CCOc1ccc(Cc2cc([C@@H]3O[C@H](CO)[C@@H](O)[C@H](O)[C@@H]3O)ccc2Cl)cc1
inactive: viability [1, 4] 111% | viability [1, 5] 102% | viability [1, 8] 126% | viability [1, 9] 108% | viability [1, 12] 108% | viability [1, 13] 106% | viability [1, 14] 105% | viability [1, 16] 117% | viability [1, 17] 116% | viability [1, 18] 101% | viability [1, 19] 107% | viability [1, 20] 111% | viability [1, 21] 108% | viability [1, 22] 106% | viability [1, 23] 106% | viability [1, 24] 112% | viability [1, 25] 118% | viability [1, 26] 105% | viability [1, 27] 105% | viability [1, 28] 111% | viability [1, 29] 118% | viability [1, 31] 112% | viability [1, 32] 110% | viability [1, 33] 121% | viability [1, 34] 106% | viability [1, 35] 109%
active: viability [1, 6] 94.3% | viability [1, 7] 91.9% | viability [1, 10] 96.6% | viability [1, 11] 98.1% | viability [1, 15] 98.8% | viability [1, 30] 99.3%
